HT1080 IDH1KD tx = HT-1080 IDH1 knockdown cell toxicity (counter line). actives 2% (n = 360,000). HT-1080 IDH1 knockdown viability, ATP luminescence, 48 h. AID 686971. Potency, µM (doses to about 46.1 µM), usual class: cytotoxic
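After a 2 h attachment period, IDH1KD HT-1080 cells took pin-transferred compound for 48 h at 37 °C; ATP-based luminescence after 10 min room-temperature reagent incubation reported viability.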
DT40 TDP1 CPT = growth inhibition of DT40 Tdp1-/-;hTDP1 cells with camptothecin (screen for TDP1 inhibitors); chicken DT40 Tdp1-/-;hTDP1 cells + 20 nM CPT, ATP luminescence, 48 h; Potency, µM (top dose mostly 46.2 µM), actives largely listed as inhibitors; actives 12% (n = 420,000); AID 686979; note: nearly all actives have a fitted effect of over 55% in size
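Cell growth measured by CellTiter-Glo luminescence after a minimum 48 h, 37 C compound exposure with 20 nM CPT in Tdp1-knockout DT40 cells stably expressing hTDP1, seeded 400/well; qHTS titration format.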
TDP1 cell noCPT = qHTS for Inhibitors of human tyrosyl-DNA phosphodiesterase 1 (TDP1): qHTS in cells in absence of CPT. AID 686978, 2013. Potency, µM (doses to about 46.2 µM), actives largely listed as inhibitors. DT40 Tdp1-/- hTDP1 cells, no CPT, ATP luminescence, 48 h. actives 15% (n = 420,000); note: nearly all actives have a fitted effect of over 55% in size
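Growth of hTDP1-complemented DT40 Tdp1-knockout cells is measured by ATP luminescence after at least 48 hr compound exposure at 37 °C, with DMSO substituting for the 20 nM CPT used in the parallel screen.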
IL-1B inflam inh = inhibitors of inflammasome signaling (IL-1 beta secretion) | activity change, % at 57.5 µM | actives 4.7% (n = 360,000) | THP-1 LPS/ATP IL-1B secretion, AlphaLISA, 16 h; stronger effect = lower value; in the data active = activity change below about -50%; inconclusive = mostly about -30% to -49%
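THP-1 cells pretreated 1 hr with compounds (up to 57.5 uM final), then stimulated with LPS (250 ng/mL final) plus ATP (1.25 mM final); secreted IL-1B measured by AlphaLISA after 16 hr, decreased signal indicating inhibition.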
ELG1 DNA repair = ELG1-dependent DNA repair inhibition | actives 2.3% (n = 330,000) | HEK293T ELG1-luciferase reporter, luminescence, 16 h; DNA damage induced by 5-fluorouridine | Potency, µM (doses to about 46.1 µM), actives largely listed as inhibitors; note: nearly all actives have a fitted effect of over 55% in size
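Luminescence from the luciferase reporter, measured 30 min after ONE-Glo reagent at room temperature, was the read-out. Beforehand, 2,000 cells per well were exposed for 16 hr at 37 °C to 5-fluorouridine together with compound or vehicle.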
HT1080NT lethal = kills 2HG-producing HT-1080-NT fibrosarcoma cells; HT-1080-NT fibrosarcoma viability, CellTiter-Glo ATP luminescence, 48 h; Potency, µM (top dose mostly 46.1 µM), actives largely listed as cytotoxic; actives 1.6% (n = 360,000);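 note: NT is the 2HG producing partner of a matched IDH1 knockdown line; nearly all actives have a fitted effect of over 55% in size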
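A 48-hour cytotoxicity screen used HT-1080-NT cells plated 2 hours before compound delivery. ATP-based CellTiter-Glo luminescence measured viability, normalized to DMSO and no-cell controls.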
A number is an active result; [ ] = another dose, or the depositor's remark. This is a sample that favours compounds with a hit; in the whole collection about 19% have one here. Unless noted, calls come from the whole dose curve; as a rule, active = well fitted curve in the direction sought with a large enough effect; inconclusive = small, poorly fitted or top-dose-only effect, or another doubt; inactive = no such curve, though single readings can be large; an effect the other way counts as inactive or inconclusive.

`CC(C)Cn1c(N)c(C(=O)COC(=O)c2c(F)cccc2F)c(=O)n(C)c1=O` gave HT1080 IDH1KD tx inactive, DT40 TDP1 CPT inactive, TDP1 cell noCPT inactive, IL-1B inflam inh inactive, ELG1 DNA repair inconclusive and HT1080NT lethal inactive.
`O=C(CSc1nnc(-c2ccccc2)o1)NC1CCS(=O)(=O)C1` (stereo unspecified) gave HT1080 IDH1KD tx inactive, DT40 TDP1 CPT inactive, TDP1 cell noCPT inactive, IL-1B inflam inh inactive, ELG1 DNA repair inactive and HT1080NT lethal inconclusive.
C[C@H](NC(=O)c1ccco1)C(=O)Nc1nc(-c2ccccn2)cs1 was read as HT1080 IDH1KD tx inactive, DT40 TDP1 CPT inconclusive, TDP1 cell noCPT 13µM, IL-1B inflam inh inactive and HT1080NT lethal inactive.
Screening Cc1cc(NC(=O)C2CCN(S(=O)(=O)c3cnc[nH]3)CC2)ccc1Br returned HT1080 IDH1KD tx inactive, DT40 TDP1 CPT inactive, TDP1 cell noCPT inconclusive, IL-1B inflam inh -57, ELG1 DNA repair inconclusive and HT1080NT lethal inactive.
Screening COc1ccc(-c2cc(=O)n(CCC#N)[nH]2)cc1 returned HT1080 IDH1KD tx inactive, DT40 TDP1 CPT inconclusive, TDP1 cell noCPT 23µM, IL-1B inflam inh inactive, ELG1 DNA repair inactive and HT1080NT lethal inactive.
`CCOC(=O)[C@H]1[C@H]2COc3ccc(Cl)cc3[C@H]2N2C(=O)CNC(=O)[C@@]12C` gave HT1080 IDH1KD tx inactive, DT40 TDP1 CPT inactive, TDP1 cell noCPT inactive, IL-1B inflam inh inactive, ELG1 DNA repair inactive and HT1080NT lethal inactive.
Screening CCN(CC)S(=O)(=O)c1ccc(N2CCN(C)CC2)c(NC(=O)CSCC(=O)Nc2cccc(C)c2)c1 returned HT1080 IDH1KD tx inactive, DT40 TDP1 CPT inconclusive, TDP1 cell noCPT inconclusive, IL-1B inflam inh inactive, ELG1 DNA repair inconclusive and HT1080NT lethal inactive.
O=C(CCCn1c(=O)c2cccn2c2cccnc21)NCc1ccccc1Br was read as DT40 TDP1 CPT inactive and TDP1 cell noCPT inactive.
`COc1ccc2nc(C)cc(Nc3ccc(C(=O)O)cc3)c2c1` gave HT1080 IDH1KD tx inactive, DT40 TDP1 CPT inactive, TDP1 cell noCPT inactive, IL-1B inflam inh inactive, ELG1 DNA repair inactive and HT1080NT lethal inactive.
Screening CC(=O)Nc1ccc(S(=O)(=O)N(C)CC(=O)OCC(=O)N(C)c2ccccc2)cc1 returned HT1080 IDH1KD tx inactive, DT40 TDP1 CPT inactive, TDP1 cell noCPT inactive, IL-1B inflam inh inactive, ELG1 DNA repair inactive and HT1080NT lethal inactive.
Screening COC(=O)c1cc2occc2n1Cc1nc(-c2cccc(Br)c2)oc1C returned DT40 TDP1 CPT inactive and TDP1 cell noCPT inactive.
CCC(=O)Nc1nnc(SCC(=O)NCC2CCCO2)s1 (stereo unspecified) was read as HT1080 IDH1KD tx inconclusive, DT40 TDP1 CPT inactive, TDP1 cell noCPT 0.291µM, IL-1B inflam inh inactive and HT1080NT lethal inconclusive.
CC(=O)Nc1ccc2c(=O)n(-c3ccccc3)sc2c1 was read as HT1080 IDH1KD tx inconclusive, DT40 TDP1 CPT 2.6µM, TDP1 cell noCPT 3.3µM, IL-1B inflam inh -104 and HT1080NT lethal inconclusive.
Screening CC(C)(C)c1cc(CSC(=S)NC2CCS(=O)(=O)C2)c(Br)c(C(C)(C)C)c1 (stereo unspecified) returned HT1080 IDH1KD tx inconclusive, DT40 TDP1 CPT 6.51µM, TDP1 cell noCPT 11.6µM, IL-1B inflam inh -58.3, ELG1 DNA repair inconclusive and HT1080NT lethal inconclusive.
Screening Cc1ccc(C(=O)CC(=O)c2ccccc2C)c(O)c1 returned HT1080 IDH1KD tx inconclusive, DT40 TDP1 CPT 2.6µM, TDP1 cell noCPT 2.3µM, IL-1B inflam inh inactive, ELG1 DNA repair inactive and HT1080NT lethal inconclusive.
For COc1cc(C)ccc1OCc1cc(C(=O)N(Cc2c(C)nn(C)c2C)C2CC2)no1 the results were HT1080 IDH1KD tx inactive, DT40 TDP1 CPT inconclusive, TDP1 cell noCPT 16µM, IL-1B inflam inh inactive, ELG1 DNA repair inconclusive and HT1080NT lethal inactive.
`CCCn1c(N)c(C(=O)CSc2ncnc3sccc23)c(=O)n(C)c1=O` gave HT1080 IDH1KD tx inactive, DT40 TDP1 CPT inconclusive, TDP1 cell noCPT inconclusive, IL-1B inflam inh inactive, ELG1 DNA repair inconclusive and HT1080NT lethal inactive.
`COc1ccc(N(Cc2ccccc2)S(=O)(=O)c2cccc(C(=O)Nc3ccccn3)c2)cc1` gave HT1080 IDH1KD tx inactive, DT40 TDP1 CPT inconclusive, TDP1 cell noCPT inconclusive, IL-1B inflam inh inactive, ELG1 DNA repair inactive and HT1080NT lethal inactive.
Oc1ccc(Nc2nc(-c3ccc(O)cc3)cs2)cc1 was read as HT1080 IDH1KD tx inconclusive, DT40 TDP1 CPT 11µM, TDP1 cell noCPT 5µM, IL-1B inflam inh inconclusive, ELG1 DNA repair inconclusive and HT1080NT lethal inconclusive.
CCOC(CNC(=O)c1ccc(N2CCc3ccccc32)c([N+](=O)[O-])c1)OCC was read as HT1080 IDH1KD tx inactive, DT40 TDP1 CPT 21µM, TDP1 cell noCPT 18µM, IL-1B inflam inh inactive, ELG1 DNA repair inactive and HT1080NT lethal inactive.
C1=C(c2ccccc2)Nc2nnnn2C1c1cccs1 (stereo unspecified) was read as HT1080 IDH1KD tx inactive, DT40 TDP1 CPT inactive, TDP1 cell noCPT inconclusive, IL-1B inflam inh inactive, ELG1 DNA repair inconclusive and HT1080NT lethal inactive.
Screening COc1cc(/C=N/NC(=O)c2ccncc2)ccc1OCC(=O)Nc1ccc(C)c(C)c1 returned HT1080 IDH1KD tx inactive, DT40 TDP1 CPT inconclusive, TDP1 cell noCPT inconclusive, IL-1B inflam inh inactive, ELG1 DNA repair inconclusive and HT1080NT lethal inactive.
`COc1cccc(C(=O)NCC(=O)N/N=C/c2cccs2)c1` gave HT1080 IDH1KD tx inactive, DT40 TDP1 CPT inactive, TDP1 cell noCPT inactive, IL-1B inflam inh inactive, ELG1 DNA repair inactive and HT1080NT lethal inactive.
For CC(=O)c1cccc(NC(=O)c2cc(-c3ccncc3)nc3ccccc23)c1 the results were HT1080 IDH1KD tx inactive, DT40 TDP1 CPT inconclusive, TDP1 cell noCPT 18µM, IL-1B inflam inh inactive, ELG1 DNA repair 21µM and HT1080NT lethal inactive[9.24 µM].
For FC(F)(F)c1ccc(C2=Nc3ccccc3NC(c3cccs3)=N2)cc1 the results were DT40 TDP1 CPT inactive and TDP1 cell noCPT inconclusive.
`CCN(CC)c1ncnc2sc3c(c12)CCC3` gave HT1080 IDH1KD tx inactive, DT40 TDP1 CPT inconclusive, TDP1 cell noCPT inconclusive, IL-1B inflam inh inactive, ELG1 DNA repair 15µM and HT1080NT lethal inactive.
Cc1ccc(S(=O)(=O)CC(=O)Nc2nc3c(C)cccc3s2)cc1 was read as DT40 TDP1 CPT inactive and TDP1 cell noCPT inactive.
`COc1ccc(N2CCN(C(=O)CSc3nnc(-c4cccnc4)n3-c3ccccc3)CC2)cc1` gave HT1080 IDH1KD tx inactive, DT40 TDP1 CPT inactive, TDP1 cell noCPT inactive, IL-1B inflam inh inactive, ELG1 DNA repair inconclusive and HT1080NT lethal inactive.
O=S(=O)(Cc1cc(Cl)nc(-c2ccccc2)n1)c1ccccc1 was read as HT1080 IDH1KD tx inconclusive, DT40 TDP1 CPT inactive, TDP1 cell noCPT inconclusive, IL-1B inflam inh -69.7, ELG1 DNA repair inactive and HT1080NT lethal inactive.
O=C(CSc1nnc2ccc3ccccc3n12)Nc1ccccc1Cl was read as DT40 TDP1 CPT inconclusive and TDP1 cell noCPT 18µM.

High-throughput results (PubChem)
